High-throughput results from PubChem BioAssay.
An excerpt weighted towards active compounds, which were near 20% of everything screened.
Pf growth 96h: P. falciparum growth inhibition at 96 hour, primary screen for plastid delayed-death inhibitors; P. falciparum luciferase reporter growth, 96 h; Potency, µM (doses to about 28.7 µM), for the others: top-dose activity change, negative = inhibition, usual class: inhibitors; AID 504834; 320,000 tested, 6.9% active; note: potency is the fitted concentration of half-maximal effect; % is set by controls: 0 for no effect and ±100 for the full control effect
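Two-generation exposure (96 h) targets delayed-death phenotype. Reporter parasites carrying integrated firefly luciferase, in red cells at 2% hematocrit and 0.05% parasitemia final, kept at 37 C, 5% CO2; luminescence loss indicates inhibition.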
HCMV antiviral: inhibitors of human cytomegalovirus; HFF cells, HCMV-luciferase reporter, 72 h; stronger effect = lower value; activity change, negative = inhibition, % at 57.5 µM; 410,000 tested, 4.5% active; in the data active = activity change below about -60%; inconclusive = no clear call, values can overlap the other calls; inactive = above about -39%; note: % is set by controls: 0 for no effect and ±100 for the full control effect
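Luciferase read-out from HCMV-luciferase-infected HFFs (MOI 1 PFU/cell) 72 h post infection at 37C; compounds added after 16 h cell attachment; activity normalized between buffer-only basal and Salinomycin (10uM) inhibitor controls.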
CHX counter: counter-screen for Shiga toxin inhibitors: cycloheximide protein synthesis inhibition; max response, %; 300,000 tested, 12% active; cell reporter, cycloheximide protein synthesis inhibition counterscreen; in the data active = max response mostly above about 13%, no sharp cut-off; inactive = mostly below about 14%; note: read at 38.3 µM for the half of the compounds with a filed dose; 0% is about no effect
Pf growth 48h: inhibits P. falciparum growth in the first generation, 48 h; P. falciparum luciferase growth in erythrocytes, 48 h; Potency, µM (titrated, usually from 28.7 µM), without a hit: at the top dose activity change, negative = inhibition, hits mostly inhibitors; 310,000 tested, 5.9% active; AID 504832; note: potency is the fitted concentration of half-maximal effect; % is set by controls: 0 for no effect and ±100 for the full control effect
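Growth was read as firefly luciferase luminescence after a 48 h, 37 C, 5% CO2 exposure of compounds to reporter-bearing P. falciparum cultures (0.1% parasitemia, 2% hematocrit final) in Albumax-supplemented RPMI 1640.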
Shiga inhibitor: Shiga toxin inhibition; Vero cells, Shiga toxin protein synthesis inhibition reporter; inhibition, % at 38.7 µM; 290,000 tested, 9.2% active; in the data active = inhibition mostly above about 28%, no sharp cut-off; inactive = mostly below about 43%; note: 0% is about no effect
Active calls of the source: *; i = inactive; u = inconclusive; x = no result shown; + = active, no number; [ ] = another dose, or the depositor's remark. Unless noted, calls come from the whole dose curve; as a rule, active = well fitted inhibition curve with a large enough effect; inconclusive = small, poorly fitted or top-dose-only effect, or another doubt; inactive = no such curve, though single readings can be large or run the other way.

SMILES	Pf growth 96h	HCMV antiviral	CHX counter	Pf growth 48h	Shiga inhibitor
O=C(N=C1N=C2C=CC=CN2Cc2ccccc21)c1ccc(S(=O)(=O)N2CCOCC2)cc1	-1%	-8	33*	41%	154*
O=C(CSc1ccc2nnc(-c3cccc(F)c3)n2n1)N1CCCc2ccccc21	u	-38	-4	-13%	9
C#CCOCCOCCOCCNc1nc(N2CCN(C(=O)[C@H](C(C)C)n3cc(CCO)nn3)CC2)nc(N2CCN(C(=O)[C@H](CCCCN)n3cc(CCCC)nn3)CC2)n1	-16%	19	-1	-4%	-15
COc1ccc(C2=C(C(C)=O)Sc3nnc(-c4ccccc4)n3N2C(C)=O)cc1	x	3	x	x	x
Cc1cccc(OCCn2cc(/C=N/NC(=O)c3ccncc3)c3ccccc32)c1	4%	-23	11*	28%	28*
Cn1[nH]c(=O)c2ccccc2c1=O	-11%	22	0	23%	-17
Cc1ccc(COC(=O)c2[nH]c3c(c2C)C(=O)CC(c2ccc(Cl)cc2)C3)cc1 (centres undefined)	x	-8	x	x	x
COc1ccc(C2C(=O)N(C3CCC(C)CC3)CC(=O)N2Cc2ccc(C)cc2)cc1OC (centres undefined)	x	-65*	x	x	x
COc1cc2cc(c1Cl)N(C)C(=O)CC(OC(=O)C(C)N(C)C(C)=O)C1(C)OC1C(C)C1CC(O)(NC(=O)O1)C(OC)C=CC=C(C)C2 (centres undefined)	x	-80*	x	x	x
CCCOC1CCCN(C(=O)c2ccc(OC3CCN(C(=O)CCOC)CC3)cc2)C1 (centres undefined)	8%	-11	16*	3%	52
Cc1c(NC(=O)C(C)Sc2ncnc3ccccc23)c(=O)n(-c2ccccc2)n1C (centres undefined)	31%[5.75 µM]	-38	-2	-18%	-13
COc1ccc(NC(=O)c2ccco2)cc1NC(=O)COc1ccc(C)cc1C	x	-66*	x	x	x
O=C1C2=C(C(=O)c3ccccc31)C1O[C@](CCCCN3C(=O)c4ccccc4C3=O)(Cc3ccccc31)O2	u	x	-3	u	i
Cc1ccc(-c2nnn(CC(=O)N(CC(=O)NC3CCCCC3)c3ccc(F)c(Cl)c3)n2)o1	-6%	-12	-2	-19%	-6
CNC(=O)CC1C(=O)N(c2ccc(Cl)cc2)C(=S)N1CCc1ccc(OC)c(OC)c1 (centres undefined)	-5%	-36	-3	12µM*	-19
Clc1ccc(Br)c(-c2nc3ccccc3[nH]2)c1	x	71	x	x	x
C=CCN1N=C(/C=C/c2ccc(C)cc2)CCC1=O	70%	-7	35*	230%	92*
COc1ccc(NS(=O)(=O)c2cn(C)cn2)cc1OC	3%	-34	-1	28%	16
Cc1cccc(S(=O)(=O)N2C[C@@H](O)COC[C@@H]3O[C@H](CC(=O)NCCCN4CCOCC4)CC[C@H]32)c1	x	-1	x	x	x
Cc1ccccc1-c1noc(CSc2nc3ccccc3[nH]2)n1	x	-23	x	x	x
Cc1ccc(S(=O)(=O)NCCSc2nnnn2-c2ccc(C(N)=O)cc2)cc1	u	-39	8	u	11
NC(=O)[C@H]1CC2(CC(c3cccc(NC(=O)CC(c4ccccc4)c4ccccc4)c3)=NO2)CN1C(=O)CC(c1ccccc1)c1ccccc1 (some centres undefined)	u	-33	-4	12µM*	-3
COc1ccc(OC)c(-c2nn(-c3ccccc3)cc2C(=O)NCC(c2cccs2)N2CCOCC2)c1 (centres undefined)	u	-24	x	u	x
Nc1cc(=O)[nH]c(SCc2ccc(Cl)cc2Cl)n1	39%	-60*	-3	x	-2
COc1cccc(-c2nnn(CCC(=O)O)n2)c1	u	34	-2	8%	-6
SMILES	Pf growth 96h	HCMV antiviral	CHX counter	Pf growth 48h	Shiga inhibitor
CCOC(=O)c1c(NC(=O)C(C)Sc2cn(CCNC(=O)c3ccc(OC)cc3)c3ccccc23)sc2c1CCC2 (centres undefined)	x	-6	x	x	x
CCN1C(=O)[C@H]2[C@@H](c3ccc(-c4ccccc4)c(OC)c3)N[C@@](CC(C)C)(C(=O)OC)[C@H]2C1=O	x	-3	x	x	x
Cc1ccc2[nH]c(=O)c(-c3nc4cc(C)ccn4c3NCc3ccco3)cc2c1	52%	x	24*	23%	23
CC(C)CN1CC(=O)N2C(c3ccccc3)c3[nH]c4ccccc4c3C[C@H]2C1=O (some centres undefined)	u	8	-2	12µM*	3
O=C(NCCSc1ccccc1)c1cccnc1	-2%	48	49*	84%	83*
CN(C)c1ccc(CNC(=O)c2cnc3sc(N4CCCCCC4)nn3c2=O)cc1	x	62	x	x	x
COc1ccc(-c2ccccc2-c2noc3ccccc23)cc1	x	-1	x	x	x
CCCCCOc1ccc(NC(=O)CSc2cccc3cccnc23)cc1	5.2µM*	9	17	10µM*	5
Cn1c(=O)c2c(nc(SCC(=O)Nc3ccc(F)c(F)c3)n2Cc2ccccc2F)n(C)c1=O	x	-9	x	x	x
CC(C)c1ccc(Oc2cccc3c2S(=O)(=O)N(C2CCCC2)CC(COCc2ccccc2)O3)cc1 (centres undefined)	x	-31	x	x	x
O=C(CCCc1c[nH]c2ccccc12)Nc1ccc2ccccc2c1	-20%	31	38*	-9%	68*
Cc1cccc(N2CCN(C(=O)C(C)C)CC2)c1C	x	-15	-1	-13%	-13
C/C(CC(=O)Nc1ccc([N+](=O)[O-])cc1)=N\NC(=O)c1ccccc1O	26%	42	24*	37%	x
N#Cc1c(N)nc2c3c(sc(=N)c2c1N)NC(=O)CC3c1c(F)cccc1Cl (centres undefined)	8.3µM*	-2	-1	u	-7
CCc1cccc(NC(=O)C(Cc2ccccc2)n2cccc2)c1 (centres undefined)	x	-20	x	x	x
O=S1(=O)CCSC[C@@H](CNCc2ccco2)N1	x	1	x	x	x
Oc1oc(-c2ccccc2)nc1/C=N/c1nccs1	91%	-30	33*	36%	+
CCOc1ccccc1NC(=O)c1cc2c(=O)oc3ccccc3c2s1	x	0	x	x	x
Cc1nc(NCc2ccco2)c2c(C)c(C)sc2n1	x	-105*	-4	-8%	-27
CCOc1ccc(/C=N/Nc2ccccn2)cc1OC	105%	59	39*	204%	110*
CC1CCCC(C)N1C(=O)CCN1C(=O)C2C3C=CC(C3)C2C1=O (centres undefined)	1.7µM*	-23	-2	27%	-9
CCN1C(=O)[C@H]2[C@@H](c3ccc(-c4ccccc4)cc3)N[C@@](Cc3ccccc3)(C(=O)OC)[C@H]2C1=O	u	-21	x	10µM*	x
O=C(NCCc1ccccc1)c1ccc(Cl)c(S(=O)(=O)N2CCCC2)c1	10µM*	x	2	-16%	-16
CC(=O)c1cc(C#N)c(SCc2ccccc2C#N)nc1C	1%	35	-1	u	-1
O=C(c1cc([N+](=O)[O-])ccc1N1CCOCC1)N1CCN(c2ccc([N+](=O)[O-])cc2)CC1	9.3µM*	-14	x	u	x
